SNCA expr inh = SNCA gene expression inhibition | HEK-293 SNCA-luciferase knock-in, luminescence, 24 h | Potency, µM (series often up to 57.2 µM), without a hit: at the top dose activity change, negative = inhibition, most hits filed as inhibitors | actives 0.17% (n = 140,000);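 further: potency means the concentration at half of the fitted maximal effect; plate controls were DMSO cells for no effect and cell-free wells for full effect; nearly all actives have a fitted effect of over 45% in size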
IP6K1 inhibitor = inhibitors of human IP6K1 | actives 0.81% (n = 140,000) | IP6K1 kinase, ADP-Glo luminescence, 2 h; stronger effect = lower value | activity change, % (series mostly up to about 58 µM); in the data active means activity change below about -25%
Target sequence (Q92551 whole entry, looked up): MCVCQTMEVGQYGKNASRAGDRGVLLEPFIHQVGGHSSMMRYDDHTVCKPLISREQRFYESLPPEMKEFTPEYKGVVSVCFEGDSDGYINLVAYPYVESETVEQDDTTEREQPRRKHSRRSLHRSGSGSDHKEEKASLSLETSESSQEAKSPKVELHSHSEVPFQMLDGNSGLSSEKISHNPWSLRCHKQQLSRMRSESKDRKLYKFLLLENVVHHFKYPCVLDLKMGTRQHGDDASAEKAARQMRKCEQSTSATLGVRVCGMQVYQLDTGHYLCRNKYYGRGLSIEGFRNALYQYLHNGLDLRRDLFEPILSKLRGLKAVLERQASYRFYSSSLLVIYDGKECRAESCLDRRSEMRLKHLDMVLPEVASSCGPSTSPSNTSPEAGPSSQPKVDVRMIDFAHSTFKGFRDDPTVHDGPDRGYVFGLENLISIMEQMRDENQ
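ADP-Glo luminescence measures ADP made by human IP6K1 during a 2 h RT reaction with ATP/IP6 (mix at 1.3 mM/130 uM); top library doses 57.5 and 19.1 uM final.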
SNCA viab count = cell viability loss counter-screen | HEK-293-SNCA-luc viability, GF-AFC fluorescence, 24 h | Potency, µM (highest dose often 57.1 µM), for inactives: at the top dose activity change, negative = cytotoxicity, actives largely listed as cytotoxic | actives 0.12% (n = 150,000) | AID 1671193;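 further: potency means the concentration at half of the fitted maximal effect; 0% = DMSO-treated cells and -100% = medium-only wells without cells; nearly all actives have a fitted effect of over 30% in size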
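HEK-293-SNCA-luc cells (1500/well) plated 24 h, then exposed 24 h to a dilution series; GF-AFC added 30 min at 37C, fluorescence 405/540 nm; normalised to medium-only and DMSO wells, Hill fit.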
GPT2 inhibitor = GPT2 alanine aminotransferase inhibition; Q8TD30; Recombinant GPT2, coupled pyruvate oxidase/HRP Amplex Red fluorescence; Potency, µM (series often up to 57.7 µM), for the others: at the highest dose activity change, negative = inhibition, hits mostly inhibitors; actives 0.25% (n = 100,000); further: potency means the concentration at half of the fitted maximal effect; nearly all actives have a fitted effect of over 60% in size
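GPT2 10ng/uL, a-KG 250uM, L-Ala 2mM, HEPES pH7.5 + 0.0001% Tween; 30 min RT. Then Amplex mix (PO/HRP/ThPP), 30 min RT dark, fluorescence. AOA 50uM used as positive control.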
Numbers without * were called inactive; i = inactive; ? = inconclusive; · = no result shown; ! = repeats disagree; [ ] = another dose, or the depositor's remark. A selection: hits, their analogues and other compounds. The true share with any hit is near 1%. Unless noted, the call rests on the fitted dose curve; in most records, active means well fitted curve in the direction sought with a large enough effect; inconclusive means small, poorly fitted or top-dose-only effect, or another doubt; inactive means no such curve, though single readings can be large; an effect the other way counts as inactive or inconclusive. Unless noted, on the % scale 0 is the no-effect control and ±100 the full control effect.

SMILES	SNCA expr inh	IP6K1 inhibitor	SNCA viab count	GPT2 inhibitor
COc1ccc(C(=O)Nc2cc3c(cc2C(=O)c2ccccc2Cl)OCCO3)cc1	?	2	3%	·
O=[N+]([O-])c1cccc(-c2noc([C@@H]3Cc4nc[nH]c4CN3)n2)c1	81%[87.6 µM]	8	-4%[87.6 µM]	1%[88.5 µM]
Nc1cc(C(F)(F)F)ccc1S	-16%[25.6 µM]	-12	-2%[23.9 µM]	28µM*
CCC(CC)C(=O)NC[C@@H]1C=C(C)[C@H](Cc2nc3ccc(OC)cc3[nH]2)C[C@H]1C(C)C	?	5	40µM*	i
CCc1nn(CC(=O)NCCCc2ccccc2)c(=O)c2cc3ccccc3n12	28µM*	8	4%	·
CCC(C)S(=O)(=O)c1oc(-c2cccs2)nc1S(=O)(=O)c1ccccc1 (centres undefined)	?	-2	2.8µM*	·
CN1CCCN(S(=O)(=O)c2cccc(Br)c2)c2ccccc21	?	-2	-28%	-16%
CC(=O)Nc1ccc(NC(=O)c2nc(S(=O)(=O)Cc3ccc(F)cc3)ncc2Cl)cc1	?	0	7.9µM*	·
O=C(CSCc1ccc(F)cc1)N1CCc2c([nH]c3ccccc23)C1c1ccc(Cl)cc1 (centres undefined)	10µM*	20	-6%	·
COc1ccc(-c2ccc(NC(=O)c3ccccc3C)cc2)nn1	·	-6	·	·
CCS(=O)(=O)c1ncc(Cl)c(C(=O)NCc2ccc(OC)cc2)n1	22µM*	-2	?	·
COc1ccccc1Nc1ccnc(N2CCN(C(=O)c3ccc(F)cc3)CC2)n1	-15%	13	-12%	1%
CCCCc1ccc(NC(=O)CN2C(=O)NC(c3ccc(Cl)cc3)C3=C2COC3=O)cc1 (centres undefined)	13µM*	5	?	i
CC(C)C(CO)Nc1nc(Nc2cc(N)cc(Cl)c2)c2ncn(C(C)C)c2n1 (centres undefined)	·	-8	?	i
C=C(C)C(=O)OC1CC2(C)OC(=CC2=O)C(=C)CC2OC(=O)C(=C)C12 (centres undefined)	·	-11	12µM*	?
O=C(NCC1CC1)C1CCN(C(=O)c2ccc(-c3cccs3)cc2)CC1	·	-10	·	·
Cn1ncc2c(C(=O)NCc3cccs3)cc(-c3ccccc3C(F)(F)F)nc21	·	11	·	·
C[C@@]12C(=O)OC(=O)[C@@]1(C)C1CCC2O1	15µM*	·	?	i
COCCNC(=O)C1CCCN(c2nccc(Nc3ccc(C)cc3)n2)C1 (centres undefined)	-4%	11	-2%[12.5 µM]	?
C=C1C(=O)O[C@@H]2C/C(C)=C\C(=O)/C=C(\C)[C@@H](OC(=O)/C(C)=C\C)[C@H](O)[C@@H]12	·	7	15µM*	i
CS(=O)c1ccc(-c2nc(-c3ccc(F)cc3)c(-c3ccncc3)[nH]2)cc1 (centres undefined)	12µM*	3	8%	1%
CC[n+]1c(/C=C/C=C2/N(C)c3ccccc3C2(C)C)sc2ccccc21	?	·	10µM*	i
Nc1nc(C2CC(O)C2)cc(N2CCC(Cc3ccc(F)cc3)CC2)n1 (centres undefined)	-28%	2	-19%	-1%
Cc1ccc2nc(-c3ccsc3)c(Nc3ccc(C(C)C)cc3)n2c1	4%	22	4%	·
O=C(Nc1ccc(C(=O)N2CCN(c3ccc(F)cc3)CC2)cc1)c1nsc2ccccc12	176%	8	1%	·
SMILES	SNCA expr inh	IP6K1 inhibitor	SNCA viab count	GPT2 inhibitor
O=C(Cc1ccc(-c2ccccc2)cc1)NCCS(=O)(=O)N1CCN(c2ccccc2)CC1	-15%	-23	10%	·
COCCN1CCOc2nc(-c3cc4ccccc4o3)ncc2C1=O	8.9µM*	-6	-5%[87.6 µM]	-7%[88.5 µM]
CCC1CN(C(=O)Nc2cc(OC)cc(OC)c2)c2ccccc2S1 (centres undefined)	-30%	-24	4%	·
CC(C)N1C[C@H](O)C[C@H]1c1nnc2n1CCN(C(=O)c1ccsc1)C2	25µM*	0	0%[12.5 µM]	-8%
N#Cc1ccc(Nc2nc(-c3ccc(O)cc3O)cs2)cc1C(F)(F)F	·	6	12µM*	-1%
COc1cccc(-c2nn(-c3ccccc3)c(OC(C)=O)c2-c2ccc(NC(=O)C3CCCC3)cc2)c1	-4%	4	2%	7.1µM*
